# Sampled rows, rich in hits. Any-hit rate of the full collection: about 3%.
# N-glyco inh: increase of ERlucT glycosylation luciferase signal, primary screen, N-linked glycosylation inhibitor project, D54 ERlucT cells, luminescence, set 2; 0.23% of 360,000 active; AID 588692, 2011; reporter increase, % at 12.5 µM; D54 ERlucT glycosylation luciferase reporter, 24 h; percent of 100 nM tunicamycin response;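 active = mean luciferase reporter signal, scaled so untreated is 0 and the glycosylation-blocking control 100, at or above a set limit in every replicate; inconclusive = mean reaches the limit but not every replicate does; inactive = mean below the limit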;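 note: luciferase carries N-glycosylation sites so blocking glycosylation raises the light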
# Vif imaging: HIV Vif self-association inhibitors, primary screen, imaging, HEK293T, single point. HEK293T cells, Vif self-association by quenched fluorescence, 24 h. inhibition, % at 7.49 µM. 0.35% of 340,000 active; in the data active = inhibition above about 50%, passing the limit was not always enough; inconclusive = no clear call, values can overlap the other calls; inactive = below about 31%
# Wnt act: Wnt/beta-catenin pathway activators, primary screen, cell-based, plate reader, single point; Wnt/beta-catenin reporter cell assay, activator; activation, % at 9.35 µM; 1.2% of 300,000 active; AID 743398, 2014; in the data active = activation above about 30%, passing the limit was not always enough; inconclusive = no clear call, values can overlap the other calls
# MITF TRPM1 HTS: activators of MITF-driven TRPM1 promoter reporter, primary screen, cell-based, SK-MEL-5, luciferase, single point. SK-MEL-5 TRPM1-promoter luciferase, 24 h; % of positive control, neutral wells = 0. activation, % at 12.5 µM. 0.75% of 300,000 active;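 active = mean activation of at least 80% with every replicate also reaching 80%; inconclusive = mean reaches 80% but some replicate falls short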
# PfHsp90 set2: growth inhibition of PfHsp90-expressing yeast, primary screen, antimalarial PfHsp90 inhibitor project, S. cerevisiae, BacTiter-Glo luminescence, single point, set 2. BacTiter-Glo ATP, 48 h; yeast lacking PDR1 and PDR3 efflux regulators. inhibition, % at 9.4 µM. 0.32% of 310,000 active. AID 504621, 2011;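 active = every replicate shows inhibition above about 80%, whatever the replicate mean, limit read from the data; inconclusive = mean inhibition reaches the set limit but some replicate falls short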
# esBAF inh: Bmi1 luciferase reporter increase in mESCs, primary screen, esBAF inhibitor project, mouse ES cells, Bmi1 luciferase knock-in, single point | 24 h; 100% = twice the neutral-well signal | reporter increase, % at 12.5 µM | 2% of 350,000 active; in the data active = activation above about 40%; inconclusive = no clear call, values can overlap the other calls;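 note: a rise in the Bmi1 reporter signal indicates esBAF inhibition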
# Numbers stand for hits; n = inactive; u = inconclusive; x = no result shown.
SMILES,N-glyco inh,Vif imaging,Wnt act,MITF TRPM1 HTS,PfHsp90 set2,esBAF inh
Cc1ccccc1C(=O)N1CCC(C(=O)Nc2cccc(S(=O)(=O)N3CCCCC3)c2)CC1,n,n,n,n,n,n
O=C(Nc1ncc(Cc2ccccc2)s1)C1COc2ccccc2O1 (stereo not drawn),n,x,x,u,n,53
Nc1nc(N)n(-c2ccccc2)c(=Nc2ccccc2)n1,n,n,n,n,n,n
Cc1cc(/C=N/NC(=O)c2ccoc2C)cc(C)c1O,n,x,n,x,x,69
COC(=O)c1cc(Nc2cc(C)c3c(O)cccc3n2)cc(C(=O)OC)c1,n,n,n,n,n,n
O=c1cc(-c2ccccc2)oc2ccccc12,n,n,n,n,n,56
COCCn1c(C)cc(/C=N/NC(=O)c2cc3ccccc3cc2O)c1C,n,n,x,n,n,46.7
Cc1ccc(NC(=O)Nc2cnc3ccccc3c2)cc1,n,n,39,u,n,n
O=C(Nc1ccccc1C(=O)N1CCCCCC1)c1ccccc1,n,71,n,n,n,x
CC(C)CCNC(=O)c1cc(S(=O)(=O)N2CCCCC2)ccc1N1CCOCC1,n,n,n,n,n,n
COc1ccccc1-n1c(SCC(=O)O)nc2c(sc(=S)n2-c2ccc(Cl)c(C)c2)c1=O,n,n,n,n,n,n
COc1ccc(-c2nnc(-c3ccc(F)cc3)o2)cc1,n,n,35.6,n,n,n
CCn1nnc(NC(=O)c2ccccc2Br)n1,n,n,x,n,x,n
O=C(Nc1cccc2ccccc12)OCc1ccccc1,n,n,n,n,x,61.3
CCc1cc2cc(C(=O)Nc3ccc(F)cc3)sc2s1,n,n,49,n,n,n
CCN(CC)c1ncn(Cc2c(Cl)cccc2Cl)c2ncnc1-2,n,n,n,n,n,n
COc1ccccc1-c1cnc2c(c1)C(=O)N([C@@H](C)CO)C[C@@H](C)[C@@H](CN(C)C)O2,x,x,x,x,x,n
COc1ccc(-c2cc(=O)c3cc(O)ccc3o2)cc1,n,n,n,x,n,n
NC(=O)C1CCN(C(c2ccccc2Cl)c2nnnn2CC2CCCO2)CC1 (stereo not drawn),n,x,x,n,n,n
O=Cc1cccc(OCc2cccc3ccccc23)c1,n,n,n,n,n,66
CCc1cc2c(=O)nc3n(c2s1)Cc1ccccc1/C3=C(/O)c1ccccc1Cl,n,n,n,n,n,n
CC(=O)c1c(C)nn(CC(O)COc2ccc3c(c2)CCC3)c1C (stereo not drawn),n,n,n,n,n,n
Cc1cccc(S(=O)(=O)N2C[C@H](O)COC[C@H]3O[C@@H](CC(=O)NCc4ccc5c(c4)OCO5)CC[C@@H]32)c1,x,x,x,x,x,n
Fc1ccc(-c2nnc(-c3ccc(Cl)cc3Cl)o2)cc1,n,n,n,x,n,n
CCCCCCCCSc1nnc(-c2ccc(OC)cc2)o1,n,n,n,n,n,n
SMILES,N-glyco inh,Vif imaging,Wnt act,MITF TRPM1 HTS,PfHsp90 set2,esBAF inh
O=c1/c(=C/c2ccco2)sc2n1CN(c1ccccc1)CN=2,n,n,x,n,n,n
Cc1nc2ccc(NC(=S)NCc3ccccc3)cc2nc1C,n,n,n,n,n,41.3
CC(Cc1cccnc1)NC(=O)c1cc(COc2c(F)cccc2F)on1 (stereo not drawn),n,n,n,n,n,x
O=C(Nc1nc2cc3c(cc2s1)OCCO3)C1CCCCC1,n,n,54,91,n,n
CC(c1ccncn1)N(C)Cc1nc(-c2ccc(C(F)(F)F)cc2)no1 (stereo not drawn),n,n,n,n,n,n
COc1ccc(S(=O)(=O)N(C)C[C@H]2OCCCC[C@@H](C)Oc3ccc(NC(=O)C4CCCCC4)cc3C(=O)N([C@H](C)CO)C[C@H]2C)cc1,x,x,x,x,x,n
Oc1ccc(C2=NN(c3ccccc3)C(c3ccc(F)cc3)C2)cc1 (stereo not drawn),n,n,n,n,119.7,n
CC(CCn1cccn1)NC(=O)c1cc(COc2ccc(F)cc2F)on1 (stereo not drawn),n,n,n,n,n,n
COc1ccc(-n2nc([N+](=O)[O-])c(=NCc3ccco3)n2O)cc1,n,n,43.4,n,n,n
O=C(COc1ccc(S(=O)(=O)N2CCCCC2)cc1)Nc1ccccc1F,n,n,n,n,n,n
Cc1ccccc1OCCCCn1cnc2ccccc21,n,n,x,x,n,n
CN(CC1CCCCO1)C(=O)c1cc(COc2ccc(F)cc2Cl)on1 (stereo not drawn),n,n,n,n,n,43.4
CCOC(=O)c1ccc(NC(=O)Cn2nnc3ccccc32)cc1,n,n,n,x,n,95
CCOc1ccc(OCc2ccc(C(=O)O)o2)cc1,n,n,x,n,n,n
O=C(Nc1cccc(O)c1)c1ccc(Br)c(S(=O)(=O)N2CCCCC2)c1,n,x,n,n,n,66
COC(=O)CN1C2(C#N)CCCCC2CC2CCCCC21C#N (stereo not drawn),n,n,n,n,n,n
Cc1nnc(SCCn2c(N(C)Cc3ccccc3)nc3c2c(=O)[nH]c(=O)n3C)s1,n,62,n,x,n,n
COC(=O)c1cn[nH]c1NC(=S)Nc1ccccc1C,n,n,n,u,n,67
O=C(Nc1sc2c(c1C(=O)O)CCCC2)c1ccc(Cl)cc1,n,n,n,n,n,u
Cc1ccc(C)n1-n1cnc2scc(-c3cccs3)c2c1=O,n,n,x,n,n,x
O=C(C(=O)N1CCOCC1)c1cn(CC(=O)N2CCCCC2)c2ccccc12,n,n,n,n,n,x
O=C(OCC(=O)c1ccc[nH]1)C1=COCCO1,n,n,n,n,n,n
COc1ccc(C(=O)NCc2nnc(SCC(=O)NCc3ccc(F)cc3)o2)cc1,n,n,n,x,n,n
CC1=C/C(=C\c2ccc3c(c2)OCO3)C(=O)S1,n,n,x,n,n,n
Cc1occc1C(=O)N/N=C/c1ccc(OCc2ccccc2)cc1,n,n,38,x,n,54
CC(C)C[C@@H](CN1CCC[C@@H]1CN1C(=S)NC[C@@H]1Cc1ccccc1)N1C[C@H](Cc2ccc(O)cc2)N(CC2CCCCCC2)C1=S,n,n,n,x,x,n
COc1ccc(/C=C/C(=O)O/N=C(\N)c2ccccn2)cc1OC,n,n,n,81,n,u
CCCOc1ccc(-c2csc(N)n2)cc1[N+](=O)[O-],n,n,n,99,n,x

# Screening data: PubChem, Broad Institute
